# Values joined by “and” are separate entries in the source; they are usually repeats but may differ in a detail not shown here. Identical values can stand only once. Hit rate of the full screen: of about 38,000 compounds, about 1,200 (3.2%) showed an effect of 50% or more. The median lay at about -58%. The list comes from a sample in which strong results are over-represented; it also holds similar structures and randomly drawn compounds.
# Tested on: Plasmodium falciparum
# Assay: Calibr Malaria Delayed Death Assay SOP
# Format: functional, organism-based
# Set-up: scale not given: in the data most compounds retested in dose-response had high values
# Details: concentration 4.99e-06 (unit not given; other assays of the set use mol/L)
Compound,Percent Effect,Percent Effect (4.99 µM)
COc1cc(N2C[C@@H]3COC[C@@H](Cc4nc(C)no4)[C@@H]3C2)ncn1,-87.35%,–
COCCN1CCC(CNC(=O)C2(c3ccccc3)CCC2)C1 (stereo not drawn),-3.533%,–
O=C(CCc1ccco1)N1CCCN(Cc2cscn2)CC1,-137.4%,–
Cc1ccsc1C(O)CNC(=O)Cc1ccc(S(=O)(=O)C(C)C)cc1 (stereo not drawn),0.3509%,–
Cn1nc2c(cc1=O)CN(Cc1nc(N)c3ccccc3n1)CC2,-169.7%,–
COc1cc(-c2cccc3c2OC(CN)C3)cc(OC)c1OC (stereo not drawn),46.68%,–
COc1cc(-c2cccc3c2OC(CN)C3)ccc1O (stereo not drawn),37.76%,–
CN(C)CC1CSCCCN1S(=O)(=O)Cc1cccc(F)c1 (stereo not drawn),58.19%,–
O=C(Cc1ccccc1)C1CCCN(Cc2cncn2C2CCCC2)C1 (stereo not drawn),56.54%,–
Cc1cccc(C2CCCN(C(=O)c3ccncc3)C2)n1 (stereo not drawn),-31.2%,–
CC(=O)c1cccc(-c2c[nH]c(C)n2)c1,-59.83%,–
CN1CCC(c2cccc(Cc3ccccc3)n2)CC1,-0.8146%,–
CN(C)CC1CSCCCN1S(=O)(=O)c1ccc(C(F)(F)F)cc1 (stereo not drawn),60.28%,–
Cc1cccc(OC2CCN(S(=O)(=O)Cc3cccc(F)c3)CC2)n1,-131.9%,–
CC(=O)N1CCN(C(=O)NCCc2ccc(Cl)s2)CC1,-108.8%,–
CC1(c2ccccc2)CCCN(C(=O)c2ccn3nnnc3c2)C1 (stereo not drawn),-91.8%,–
COCCN1CCCC12CCN(Cc1cncn1C)CC2.O=C(O)C(F)(F)F.O=C(O)C(F)(F)F,-15.64%,–
Cc1cc2c(c(-c3c[nH]c(C)n3)c1)OC(CN)C2 (stereo not drawn),79.27%,–
CCc1nccn1C1CCCN(C(=O)c2cncn2-c2ccccc2)C1 (stereo not drawn),–,-131.8% and -127.1%
CCNC(=O)c1c2c(N3CCN(C)CC3)ncnc2n2ccccc12,-74.14%,–
CC1(c2ccccc2)CCCN(Cc2cncn2C2CC2)C1 (stereo not drawn),67%,–

Compound,Percent Effect,Percent Effect (4.99 µM)
Cc1cc2c(c(-c3cncc(C(=O)N4CCCC4)n3)c1)OC(CN)C2 (stereo not drawn),3.853%,–
Cc1ccc(C(O)CNC(=O)NCc2c(C)cc(C)[nH]c2=O)cc1 (stereo not drawn),-76.06%,–
CN1CCC(c2cccc(Cc3ccc(C(F)(F)F)cc3)n2)CC1,50.24%,–
COc1c(F)cc(-c2cccc3c2OC(CN)C3)cc1F (stereo not drawn),35.23%,–
COC[C@@]12CCO[C@@H]1CCN(C(=O)Cc1cccc(F)c1)C2,-44.15%,–
O=C(C1CCCN(Cc2cccnc2)C1)N1CCc2sccc2C1 (stereo not drawn),-120.1%,–
O=S(=O)(NCC(O)c1ccc2c(c1)CCO2)c1ccccc1F (stereo not drawn),-109.3%,–
CCCN1CCC(CNC(=O)C2(c3cccc(C)c3)CC2)C1 (stereo not drawn),-64.24%,–
CCc1ccc(C(=O)N2CC(C(=O)NC(C)C)C3(CCOCC3)C2)cc1 (stereo not drawn),-34.39%,–
O=C(O)C(F)(F)F.O=C(O)C(F)(F)F.O=C1N(Cc2cccnc2)CCC12CCCN(c1ncccn1)C2 (stereo not drawn),-131.5%,–
Fc1ccc(Cc2cccc(C3CCN(C4CCOCC4)CC3)n2)cc1,38.56%,–
O=C(C1CCCN(Cc2ccccc2)C1)N1CCc2sccc2C1 (stereo not drawn),11.44%,–
CCN1CCC(CNC(=O)C2(c3ccc(F)cc3)CC2)C1 (stereo not drawn),28.54%,–
NCC1Cc2cccc(-c3ccc(O)c(F)c3)c2O1 (stereo not drawn),82.73%,–
Cc1cc(C)cc(C2(C(=O)NCC3CCN(CC(F)(F)F)C3)CC2)c1 (stereo not drawn),-75.87%,–
CCN1CCO[C@@H]2CN(C(=O)NCc3ccccc3)CC[C@@H]2C1,-134.2%,–
COc1ccc(-c2cccc3c2OC(CN)C3)cc1F (stereo not drawn),62.39%,–
Cn1cc(N2CC3(CCN(Cc4cccnc4)CC3)OCC2=O)cn1.O=C(O)C(F)(F)F.O=C(O)C(F)(F)F,-71.74%,–
Cc1cccc(CN2CC[C@@H]3[C@@H]2CCN3C(=O)c2cc(C)oc2C)n1.O=C(O)C(F)(F)F,-98.87%,–
CCC(=O)NC(c1ccc(C)cc1)c1cccc(S(C)(=O)=O)c1 (stereo not drawn),-119.8%,–
COc1ncc(CN2CCC3(CCCN(CC4CCCCC4)C3)C2)cn1 (stereo not drawn),-65.28%,–

Compound,Percent Effect,Percent Effect (4.99 µM)
Cc1nc(-c2cccc(C(=O)O)c2)c[nH]1,-344.9%,–
O=C(c1cccc(F)c1)N1CC[C@@H]2CN(c3ncccn3)CCO[C@@H]2C1,-63.21%,–
CC1(c2ccccc2)CCC(=O)N(CCN2CCOCC2)C1 (stereo not drawn),-51.4%,–
Cc1cc(C)c(CNC(=O)NCC2Cc3ccccc3O2)c(=O)[nH]1 (stereo not drawn),-144.1%,–
COC1CCN(C(=O)C2CCCC2)CC(=O)N(C)c2ccccc21 (stereo not drawn),-134%,–
COCCn1cncc1CN1CCCC(C)(c2ccccc2)C1 (stereo not drawn),61.23%,–
Cn1ncnc1CNC(=O)N(CCCO)C1CCc2ccccc21 (stereo not drawn),-16.9%,–
CC1CN(C(=O)Nc2cc(C(F)(F)F)c[nH]c2=O)CC(C)(C)O1 (stereo not drawn),-36.51%,–
CS(=O)(=O)c1cncnc1C1CCCNC1.Cl (stereo not drawn),-139%,–
CCCN1CCC(CNC(=O)C2(c3ccccc3)CCC2)C1 (stereo not drawn),65.3%,–
Cc1ccc(C(=O)N2C[C@@H]3CCCO[C@@H]3[C@H](N(C)Cc3ccco3)C2)o1.O=C(O)C(F)(F)F,-32.67%,–
Cc1ccc(-c2nc(CCNC(=O)C3CC(=O)N(C)C3)cs2)cc1 (stereo not drawn),-66.89%,–
Cc1nc(-c2cccnc2)ncc1C(=O)N1CCCC(N(C)C)CC1 (stereo not drawn),-60.09%,–
CN(C)CC1CSCCCN1S(=O)(=O)Cc1ccc(C(F)(F)F)cc1 (stereo not drawn),9.215%,–
COc1cccc2ccn(CC(=O)NC(C)C)c12,-78.35%,–
COCCn1cncc1CN1CCC(C(C)=O)(c2ccccc2)CC1,-24.83%,–
CCOCCC(=O)N1CCN(CC(C)O)CC1 (stereo not drawn),-101.9%,–
CS(=O)(=O)C1CCN(S(=O)(=O)Cc2cccc(F)c2)CC1,-94.28%,–
CC1(c2ccccc2)CCCN(Cc2cncn2C2CCCC2)C1 (stereo not drawn),90.6%,–
CN(C)CC1CSCCCN1C(=O)c1ccc(C(C)(C)C)cc1 (stereo not drawn),0.9343%,–
Cc1ccc(N(CCC#N)C(=O)CCc2cscn2)cc1C,-62.62%,–
